# PubChem BioAssay (NCATS)
# Results filed as inconclusive are left out. Where a call stands in place of a potency, no number is given. Active and inactive are the calls of the source. Unless noted, calls come from the whole dose curve; as a rule, active = well fitted curve in the direction sought with a large enough effect; inconclusive = small, poorly fitted or top-dose-only effect, or another doubt; inactive = no such curve, though single readings can be large; an effect the other way counts as inactive or inconclusive.
# Tests used:
# [1] = qHTS assay for measurement of the activity of small molecule inhibitors on Zika virus induced Caspase-3 activity in human iPSC derived neural progenitor cells (hNPCs) (AID 1224857); note: nearly all actives have a fitted effect of over 65% in size
# Method in brief: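 Caspase-3/7 induction by a 6-hour ZIKV infection was quantified with a luminescent Caspase-Glo 3/7 reagent incubated 30 minutes at room temperature. Compounds were preincubated with hNPCs for 1 hour; inhibition was calculated against uninfected and infected control wells.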
# [2] = qHTS assay for measurement of the activity of small molecule inhibitors on Zika virus induced Caspase-3 activity in human astrocytoma cells (AID 1224859)
# Method in brief: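 In SNB-19 cells plated at 250 cells/well and grown 16-20 h, compounds were applied 1 h before ZIKV (2 FFU/cell). Six hours later caspase-3/7 luminescence was recorded.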
# [3] = Natriuretic polypeptide receptor (hNpr1) antagonism - Pilot counterscreen GloSensor control cell line (AID 1347045; calls by dose curve; note: potency is the fitted concentration of half-maximal effect)
# Method in brief: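 This counterscreen uses HEK293 cells expressing the GIP/pGS-40F cGMP biosensor. Compound-treated cells are challenged with 50 uM sodium nitroprusside, and the luciferase signal is compared before and after stimulation.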
# [4] = target: Atrial natriuretic peptide receptor 1 (Homo sapiens) (UniProt P16066); experiment: Natriuretic polypeptide receptor (hNpr1) antagonism - Pilot screen (AID 1347049; calls by dose curve;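 note: agonist-evoked cGMP luminescence read 20 min after hNppA addition; series mostly up to about 58 µM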)
# Method in brief: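 HEK293 cells expressing hNpr1 and GloSensor cGMP luciferase, 1500/well, loaded with 2% GloSensor reagent 2 h, compound 30 min at room temperature; luminescence read before and 20 min after 0.1 nM hNppA stimulation.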
# [5] = target: Atrial natriuretic peptide receptor 2 (Homo sapiens) (UniProt P20594); experiment: Natriuretic polypeptide receptor (hNpr2) antagonism - Pilot subtype selectivity assay (AID 1347050; calls by dose curve)
# Method in brief: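 HEK293 cells expressing hNpr2 and a GloSensor cGMP luciferase sensor, 1500/well, preloaded 2 h with 2% GloSensor reagent, compound 30 min, then 1 nM hNppC for 20 min. Antagonism from luminescence after versus baseline pre-read; LOPAC in 1:5 titrations.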
# [6] = NS1 protein of Zika virus - qHTS assay to identify small molecule inhibitors in human HEK 293 cells (AID 1347053); note: series mostly up to about 46 µM; nearly all actives have a fitted effect of over 55% in size
# Method in brief: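 HEK 293; 20 h pre-culture, 37 C/5% CO2; cpd 1 h pre-infection; ZIKV MR766, MOI = 0.5, 24 h, 37 C; TR-FRET NS1 readout (two anti-NS1 Abs); norm. to no-virus vs infected.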
# [7] = target: T1, Tyrosine-protein phosphatase non-receptor type substrate 1 (Homo sapiens) + Leukocyte surface antigen CD47 (Homo sapiens) (UniProt P78324+Q08722); experiment: CD47-SIRPalpha protein protein interaction - LANCE assay qHTS validation (AID 1347057; active = well fitted curve in the direction sought with a large enough effect in the signal ratio, with a control signal flat, not every such curve was filed as active; the % refers to the signal ratio; note: series mostly up to about 38 µM)
# Method in brief: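 First, His-tagged CD47 and Eu-labelled anti-His antibody met the compound for 30 min; next, site-specifically biotinylated SIRPalpha was added for 30 min; finally streptavidin-APC was added before reading the TR-FRET ratio.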
# [8] = target: Parathyroid hormone/parathyroid hormone-related peptide receptor (Homo sapiens) (UniProt Q03431); experiment: qHTS for PTHR1 Agonists: Optimization Screen against the NCGC LOPAC library (AID 1347079);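 note: GloSensor cAMP luminescence in HEK-293 GP2 cells expressing human PTHR1 with IBMX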
# Method in brief: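 Compounds were tested across a qHTS titration. PTHR1-expressing GP2 cells report cAMP rises via GloSensor luminescence after 1 hr compound exposure at 37C with IBMX present.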
# [9] = target: N-terminal Xaa-Pro-Lys N-methyltransferase 1 (Homo sapiens) (UniProt Q9BV86); experiment: qHTS Assay for Inhibitors of N-terminal methyltransferase 1 (NTMT1): LOPAC validation of the NTMT1 SAHH-coupled ThioGlo3 Assay (AID 1347143);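 note: SAH from peptide methylation measured as thiol fluorescence via SAHH coupling and ThioGlo3; nearly all actives have a fitted effect of over 70% in size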; note: potency is the fitted concentration of half-maximal effect
# Method in brief: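 Recombinant human NTMT1 (125nM) was pre-incubated 1 min at room temperature with compounds over a concentration range, then a mix of 100uM SAM, 10uM SAHH and 15uM ThioGlo3 (concentrations in added reagent) was added. ThioGlo3 fluorescence (ex 340/em 450nm) after 30 min was normalized to the initial reading.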
# [10] = test system: Zika virus NS2B-NS3 protease (unlinked); experiment: Optimization of GU AMC qHTS for Zika virus inhibitors: Unlinked NS2B-NS3 protease assay (AID 1347151); note: nearly all actives have a fitted effect of over 80% in size; note: potency is the fitted concentration of half-maximal effect
# Method in brief: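 Noncovalent complex of NS2B hydrophilic domain and NS3 protease domain, 25 nM final, in 10 mM Tris-HCl pH 8.0, 0.01% Tween 20. AMC fluorescence change over 15 min at room temperature was fitted to a 4-parameter Hill equation.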
# [11] = target: T1, Tyrosine-protein phosphatase non-receptor type substrate 1 (Homo sapiens) + Leukocyte surface antigen CD47 (Homo sapiens); experiment: CD47-SIRPalpha protein protein interaction - Alpha assay qHTS validation (AID 1347059);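 note: bead proximity luminescence from CD47 binding SIRPalpha after compound preincubation with SIRPalpha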
# Method in brief: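 Biotinylated Avi-tagged SIRPalpha (25 nM) preincubated 30 min with compound, then His-tagged CD47 (12.5 nM) added 30 min; AlphaScreen with Ni-NTA acceptor and streptavidin donor beads. PBS pH 7.4, 0.05% IGEPAL, room temperature; 7-point titrations.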
# [12] = test system: Zika virus NS2B-NS3 protease (linked construct); experiment: Confirmatory screen NINDS AMC qHTS for Zika virus inhibitors (AID 1347152); note: potency is the fitted concentration of half-maximal effect; nearly all actives have a fitted effect of over 70% in size
# Method in brief: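 Purified NS2B-NS3 protease with NS2B hydrophilic domain linked to NS3 protease domain by flexible linker, 1 nM final in 10 mM Tris-HCl pH 8.0, 0.01% Tween 20. Compounds preincubated 15 min, room temperature; Bz-Nle-KRR-AMC 10 microM (Km 18.3 µM); 15-min fluorescence change, 4-parameter Hill fit.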
# [13] = P-glycoprotein substrates identified in KB-3-1 adenocarcinoma cell line, qHTS therapeutic library screen (AID 1346986);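 note: potency is the fitted concentration of half-maximal effect; potency is for cytotoxicity meaning loss of cell viability; nearly all actives have a fitted effect of over 60% in size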
# Method in brief: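 Compounds were tested in dose-response against KB-3-1 and KB-8-5-11 cells at 37 degree C for 72 h, and viability was measured by luminescence. AC50 values came from curve fitting with class-based activity calls.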
# [14] = target: T1, Tyrosine-protein phosphatase non-receptor type substrate 1 (Homo sapiens) + Leukocyte surface antigen CD47 (Homo sapiens); experiment: CD47-SIRPalpha protein protein interaction - HTRF assay qHTS validation (AID 1347058; active = well fitted curve in the direction sought with a large enough effect in the signal ratio, not every such curve was filed as active; the % refers to the signal ratio;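 note: recombinant soluble extracellular CD47 with His tag and biotinylated SIRPalpha domains; series mostly up to about 38 µM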)
# Method in brief: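 TR-FRET read (Ch1/Ch2 ratio) of soluble extracellular CD47 and Avi-biotinylated SIRPalpha domains in PBS pH 7.4 with 0.05% IGEPAL; 7-point compound titration. Sequential 30 min room-temperature steps; non-biotinylated SIRPalpha as control inhibitor.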
# Sequence of Atrial natriuretic peptide receptor 2 (Homo sapiens) (P20594 whole entry, looked up): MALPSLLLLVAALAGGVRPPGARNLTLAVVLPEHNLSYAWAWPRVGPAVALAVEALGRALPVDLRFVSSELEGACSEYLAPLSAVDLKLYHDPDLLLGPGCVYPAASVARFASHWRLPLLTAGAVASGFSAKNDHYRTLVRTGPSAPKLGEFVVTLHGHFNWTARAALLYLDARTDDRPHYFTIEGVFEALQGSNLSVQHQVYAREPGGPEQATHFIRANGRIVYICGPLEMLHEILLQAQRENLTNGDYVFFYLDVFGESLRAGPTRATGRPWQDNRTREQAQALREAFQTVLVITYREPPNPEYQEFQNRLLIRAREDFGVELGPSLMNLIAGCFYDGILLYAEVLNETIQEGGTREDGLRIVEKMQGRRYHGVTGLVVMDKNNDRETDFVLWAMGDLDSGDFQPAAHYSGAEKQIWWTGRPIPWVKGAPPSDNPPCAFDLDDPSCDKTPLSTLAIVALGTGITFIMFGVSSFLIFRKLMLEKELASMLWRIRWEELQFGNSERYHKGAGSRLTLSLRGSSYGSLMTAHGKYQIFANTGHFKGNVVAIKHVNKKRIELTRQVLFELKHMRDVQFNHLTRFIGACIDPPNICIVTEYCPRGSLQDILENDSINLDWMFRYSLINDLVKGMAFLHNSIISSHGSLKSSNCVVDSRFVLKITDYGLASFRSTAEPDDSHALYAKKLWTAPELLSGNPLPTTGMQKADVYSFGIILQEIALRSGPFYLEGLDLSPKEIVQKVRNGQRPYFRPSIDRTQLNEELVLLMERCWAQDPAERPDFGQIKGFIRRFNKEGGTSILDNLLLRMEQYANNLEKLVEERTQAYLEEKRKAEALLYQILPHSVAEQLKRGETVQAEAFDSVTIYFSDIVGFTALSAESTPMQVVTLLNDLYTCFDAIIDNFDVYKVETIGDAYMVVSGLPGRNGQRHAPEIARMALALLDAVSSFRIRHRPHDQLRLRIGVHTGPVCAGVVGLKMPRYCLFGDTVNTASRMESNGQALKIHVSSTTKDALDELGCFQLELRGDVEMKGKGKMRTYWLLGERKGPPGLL
# Sequence of Parathyroid hormone/parathyroid hormone-related peptide receptor (Homo sapiens) (Q03431 whole entry, looked up): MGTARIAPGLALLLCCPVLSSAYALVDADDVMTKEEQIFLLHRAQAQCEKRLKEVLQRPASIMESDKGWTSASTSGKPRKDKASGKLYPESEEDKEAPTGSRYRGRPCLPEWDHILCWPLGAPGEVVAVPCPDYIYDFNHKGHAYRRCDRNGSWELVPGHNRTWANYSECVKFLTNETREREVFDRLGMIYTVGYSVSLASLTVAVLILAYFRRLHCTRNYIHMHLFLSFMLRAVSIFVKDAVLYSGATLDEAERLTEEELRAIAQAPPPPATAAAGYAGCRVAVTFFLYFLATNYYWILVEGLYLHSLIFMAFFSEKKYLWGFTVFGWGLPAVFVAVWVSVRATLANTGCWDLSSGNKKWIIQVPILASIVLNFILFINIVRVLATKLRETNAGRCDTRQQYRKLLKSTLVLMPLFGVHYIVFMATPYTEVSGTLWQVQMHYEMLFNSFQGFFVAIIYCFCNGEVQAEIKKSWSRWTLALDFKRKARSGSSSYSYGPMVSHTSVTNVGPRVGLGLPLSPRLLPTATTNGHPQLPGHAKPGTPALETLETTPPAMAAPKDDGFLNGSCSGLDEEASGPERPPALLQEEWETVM
# T1 sequence (P78324 whole entry, looked up): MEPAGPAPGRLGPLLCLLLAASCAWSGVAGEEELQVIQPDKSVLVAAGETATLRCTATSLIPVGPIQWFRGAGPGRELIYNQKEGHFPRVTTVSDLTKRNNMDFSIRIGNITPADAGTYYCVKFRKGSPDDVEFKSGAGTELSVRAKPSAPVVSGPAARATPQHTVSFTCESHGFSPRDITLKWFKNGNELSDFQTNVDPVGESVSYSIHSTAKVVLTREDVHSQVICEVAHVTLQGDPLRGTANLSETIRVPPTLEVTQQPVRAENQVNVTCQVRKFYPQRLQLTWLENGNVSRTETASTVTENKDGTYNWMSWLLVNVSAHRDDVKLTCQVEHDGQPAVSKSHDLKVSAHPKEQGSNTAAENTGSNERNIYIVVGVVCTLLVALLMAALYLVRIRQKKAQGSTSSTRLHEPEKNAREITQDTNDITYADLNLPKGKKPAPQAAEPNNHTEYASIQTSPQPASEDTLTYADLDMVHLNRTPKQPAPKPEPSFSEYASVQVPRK
# T1 sequence (Q08722 whole entry, looked up): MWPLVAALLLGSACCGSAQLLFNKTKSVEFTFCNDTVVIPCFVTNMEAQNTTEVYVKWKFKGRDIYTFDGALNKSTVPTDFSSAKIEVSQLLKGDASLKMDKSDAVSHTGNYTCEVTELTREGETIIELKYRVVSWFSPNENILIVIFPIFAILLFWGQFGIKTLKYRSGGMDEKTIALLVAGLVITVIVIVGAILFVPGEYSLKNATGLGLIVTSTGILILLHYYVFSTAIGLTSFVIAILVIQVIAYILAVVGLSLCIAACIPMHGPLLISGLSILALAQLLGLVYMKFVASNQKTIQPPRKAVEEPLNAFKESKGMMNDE
# Sequence of Atrial natriuretic peptide receptor 1 (Homo sapiens) (P16066 whole entry, looked up): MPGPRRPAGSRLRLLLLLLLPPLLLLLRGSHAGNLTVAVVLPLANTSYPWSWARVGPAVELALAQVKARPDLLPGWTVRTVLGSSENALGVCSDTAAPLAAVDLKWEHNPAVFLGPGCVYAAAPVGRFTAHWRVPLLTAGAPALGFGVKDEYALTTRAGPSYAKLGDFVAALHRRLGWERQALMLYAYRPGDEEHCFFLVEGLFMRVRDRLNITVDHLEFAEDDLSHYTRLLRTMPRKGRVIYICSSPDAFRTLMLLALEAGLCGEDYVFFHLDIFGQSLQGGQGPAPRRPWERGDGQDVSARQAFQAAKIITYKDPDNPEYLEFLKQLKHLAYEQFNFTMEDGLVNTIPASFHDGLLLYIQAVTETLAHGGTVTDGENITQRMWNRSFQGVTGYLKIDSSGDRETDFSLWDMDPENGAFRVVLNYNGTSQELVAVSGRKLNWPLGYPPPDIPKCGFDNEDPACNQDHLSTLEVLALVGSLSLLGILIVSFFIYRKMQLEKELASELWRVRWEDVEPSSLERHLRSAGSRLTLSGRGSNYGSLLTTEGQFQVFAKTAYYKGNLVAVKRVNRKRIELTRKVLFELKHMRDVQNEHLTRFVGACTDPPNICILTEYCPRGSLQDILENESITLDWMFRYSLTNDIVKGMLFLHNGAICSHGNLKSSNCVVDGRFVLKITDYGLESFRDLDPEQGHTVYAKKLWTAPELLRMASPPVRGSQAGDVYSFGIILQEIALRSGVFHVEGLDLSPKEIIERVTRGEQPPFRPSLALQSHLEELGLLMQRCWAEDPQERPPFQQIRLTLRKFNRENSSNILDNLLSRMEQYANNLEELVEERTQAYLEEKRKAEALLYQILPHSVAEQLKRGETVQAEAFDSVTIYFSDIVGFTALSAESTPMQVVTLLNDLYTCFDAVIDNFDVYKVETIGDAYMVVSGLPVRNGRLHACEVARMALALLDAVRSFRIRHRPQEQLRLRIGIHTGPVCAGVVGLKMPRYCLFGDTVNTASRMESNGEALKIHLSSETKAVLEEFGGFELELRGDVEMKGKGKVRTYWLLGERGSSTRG
# Sequence of N-terminal Xaa-Pro-Lys N-methyltransferase 1 (Homo sapiens) (Q9BV86 whole entry, looked up): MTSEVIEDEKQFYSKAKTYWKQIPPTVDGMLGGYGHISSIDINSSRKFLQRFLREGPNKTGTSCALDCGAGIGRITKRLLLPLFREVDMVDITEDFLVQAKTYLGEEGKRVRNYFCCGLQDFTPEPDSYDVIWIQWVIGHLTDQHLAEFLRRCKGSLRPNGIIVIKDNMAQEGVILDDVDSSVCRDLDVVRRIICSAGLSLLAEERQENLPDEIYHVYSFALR
Structure (SMILES),Potency [1],Potency [2],Potency [3],Potency [4],Potency [5],Potency [6],Potency [7],Potency [8],Potency [9],Potency [10],Potency [11],Potency [12],Potency [13],outcome [14]
Cn1cc(C(=O)OCC2CCN(CCNS(C)(=O)=O)CC2)c2ccccc21,inactive,inactive,inactive,inactive,inactive,inactive,inactive,inactive,inactive,inactive,–,–,–,–
C[C@]12C=CC(=O)C=C1CC[C@@H]1C2=CC[C@]2(C)[C@@H](C(=O)CN3CCN(c4cc(N5CCCC5)nc(N5CCCC5)n4)CC3)CC[C@@H]12,inactive,inactive,inactive,inactive,inactive,inactive,inactive,inactive,–,inactive,inactive,–,–,–
Cn1c(=O)c2[nH]c(-c3ccc(S(=O)(=O)O)cc3)nc2n(C)c1=O,–,–,–,–,–,–,–,–,–,–,–,6.81 µM (active),–,–
CCC1(O)CC2CN(CCc3c([nH]c4ccccc34)[C@@](C(=O)OC)(c3cc4c(cc3OC)N(C)C3[C@]45CCN4CC=C[C@@](CC)([C@@H](OC(C)=O)[C@]3(O)C(=O)OC)[C@H]45)C2)C1 (stereo partly drawn),inactive,inactive,inactive,inactive,inactive,–,–,inactive,–,–,–,–,–,–
O=C1Cc2c([nH]c3ccc(Br)cc23)-c2ccccc2N1,inactive,–,–,–,–,inactive,inactive,inactive,50.1 µM (active),inactive,inactive,–,11.6 µM (active),–
COc1ccc(CCn2nnnc2C2(c3ccc(C)cc3)CC2)cc1,inactive,inactive,inactive,–,inactive,inactive,inactive,inactive,inactive,inactive,inactive,–,–,inactive
Cc1ccc2c(c1)C(N1CCN(C)CC1)=Nc1cccnc1N2,inactive,inactive,inactive,inactive,–,inactive,inactive,inactive,inactive,inactive,inactive,–,–,–
N#C/C(=C\c1ccc(O)c(O)c1)C(=O)NCCc1ccccc1,inactive,inactive,inactive,–,inactive,inactive,inactive,inactive,44.7 µM (active),2.38 µM (active),inactive,–,–,–
O=C(O)C1=CCNCC1,inactive,inactive,inactive,–,inactive,–,inactive,inactive,inactive,inactive,inactive,–,–,inactive
CC[C@@H]1Cc2cc(O)ccc2C2=C1c1ccc(O)cc1C[C@H]2CC,inactive,inactive,20.7 µM (active),–,inactive,inactive,–,inactive,79.4 µM (active),inactive,inactive,–,–,–
N#CC(=C(\N)Sc1ccccc1N)/C(C#N)=C(/N)Sc1ccccc1N,inactive,inactive,18.5 µM (active),–,inactive,inactive,inactive,–,56.2 µM (active),–,inactive,–,–,–
CC1CCN=C(N)S1 (stereo not drawn),inactive,inactive,inactive,–,inactive,inactive,inactive,inactive,inactive,inactive,inactive,–,–,inactive
COc1ccc(C(=O)NCc2cccnc2)cc1C(=O)NCc1cccnc1,inactive,inactive,inactive,–,inactive,inactive,inactive,inactive,–,inactive,–,–,–,inactive
